# Source: PubChem BioAssay (NCATS)
# Inconclusive results are not listed. Activity calls are given as the source filed them. Unless noted, the call rests on the fitted dose curve.
# Experiments:
# [1] = qHTS drug screen for cell cycle checkpoint inhibitors in PARPi-resistant BRCA-mutant ovarian cancer cell lines. (AID 1963452); conditions: PEO1/OlaR viability, CellTiter-Glo luminescence, 96 h; for Z-AUC: stronger effect = lower value; further: potency means the concentration at half of the fitted maximal effect
# Method in brief: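 PEO1, PEO4 and PEO1/OlaR ovarian cancer cells, 600 per well, exposed 96 h at 37C to a dilution series. Viability read by CellTiter-Glo luminescence, normalized to DMSO and empty wells; activity summarized as Z-AUC.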
# [2] = qHTS for identification of novel therapeutic agents for treatment of microphthalmiaassociated transcription factor (MiT) renal cell carcinoma (RCC) (AID 1963991); conditions: CellTiter-Glo, 48 h; for z-score: stronger effect = lower value; for Potency: active = Z-AUC below -0.8 in all three lines; further: potency means the concentration at half of the fitted maximal effect
# Method in brief: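 Curves over 11 concentrations were fitted to CellTiter-Glo luminescence, scaled between empty wells (0%) and DMSO (100%) viability. Cells were UOK109, UOK124 and UOK145 TFE3-fusion RCC lines at 500/well, exposed 48 hours at 37 C.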
# [3] = qHTS profiling for inhibitors of Plasmodium falciparum proliferation (AID 504749; active means well fitted inhibition curve with a large enough effect;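 further: 0% = DMSO vehicle and full inhibition = artemisinin control; nearly all actives have a fitted effect of over 60% in size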); conditions: P. falciparum in erythrocytes, SYBR Green DNA, 72 h, at 28.7 µM (top of the series)
# Method in brief: (§1)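 Quantitative HTS: compounds pinned into medium, infected erythrocytes added (0.3% parasitemia, 2.5% hematocrit), 72 h culture at 37 C under 5% CO2. Saponin/Triton lysis with SYBR Green I, overnight RT, then fluorescence read.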
# 3D7 = experiment: as above; conditions: P. falciparum in erythrocytes, SYBR Green DNA, 72 h; series mostly up to 28.7 µM
# Method in brief: as §1
# 7G8 = experiment: as above; conditions: P. falciparum in erythrocytes, SYBR Green DNA, 72 h; series mostly up to 28.7 µM
# Method in brief: as §1
# AA1029 = experiment: as above; conditions: P. falciparum in erythrocytes, SYBR Green DNA, 72 h; series mostly up to 28.7 µM
# Method in brief: as §1
# ATS189 = experiment: as above; conditions: P. falciparum in erythrocytes, SYBR Green DNA, 72 h; series mostly up to 28.7 µM
# Method in brief: as §1
# ATS95 = experiment: as above; conditions: P. falciparum in erythrocytes, SYBR Green DNA, 72 h; series mostly up to 28.7 µM
# Method in brief: as §1
# [4] = measured here: PEO1 parental Z-AUC
# [5] = TFE3-RCC UOK109 viability, measured here: UOK109 Z-AUC
# [6] = TFE3-RCC viability, measured here: UOK124 Z-AUC
# [7] = TFE3-RCC viability, measured here: UOK145 Z-AUC
structure (smiles),measurement,setting,value
C[C@H](c1ccc(F)cc1CCCC(=O)O)N(c1cc(F)ccc1F)S(=O)(=O)c1ccc(Cl)cc1,Z-AUC,[1],-0.634 (inactive)
same,Z-AUC,[1]; [4],-0.271
same,Z-AUC,[1]; measured here: PEO4 Z-AUC,-0.797
same,z-score,[2]; [5],0.174
same,z-score,[2]; [6],-0.0423
same,z-score,[2]; [7],-0.497
c1ccc(CNc2nc(N3CCOc4ccccc43)nc3c2CCCC3)cc1,Z-AUC,[1],0.483 (inactive)
same,Z-AUC,[1]; [4],0.277
same,Z-AUC,[1]; measured here: PEO4 Z-AUC,1.17
same,z-score,[2]; [5],0.901
same,z-score,[2]; [6],0.197
same,z-score,[2]; [7],0.631
Cc1nc2c([nH]1)CCN(C(=O)c1ccc(NC(=O)c3ccccc3-c3ccccc3)cc1)c1ccccc1-2,Z-AUC,[1],0.604 (inactive)
same,Z-AUC,[1]; [4],0.56
same,Z-AUC,[1]; measured here: PEO4 Z-AUC,0.851
same,z-score,[2]; [5],-0.104
same,z-score,[2]; [6],0.486
same,z-score,[2]; [7],0.369
CCOC(=O)[C@@H](N)CCC(=O)N[C@@H](CSCc1ccccc1)C(=O)N[C@@H](C(=O)OCC)c1ccccc1,Z-AUC,[1],1.2 (inactive)
same,Z-AUC,[1]; [4],1.04
same,Z-AUC,[1]; measured here: PEO4 Z-AUC,1.07
same,z-score,[2]; [5],-0.0164
same,z-score,[2]; [6],0.492
same,z-score,[2]; [7],0.0682
CCOC(=O)N1c2ccc(C(F)(F)F)cc2[C@@H](N(Cc2cc(C(F)(F)F)cc(C(F)(F)F)c2)C(=O)OC)C[C@H]1CC,Z-AUC,[1],-1 (inactive)
same,Z-AUC,[1]; [4],0.195
same,Z-AUC,[1]; measured here: PEO4 Z-AUC,-0.682
same,z-score,[2]; [5],0.825
same,z-score,[2]; [6],0.72
same,z-score,[2]; [7],0.57
CC(C)C[C@@H](N)[C@H](O)C(=O)N[C@H](C(=O)N[C@H](C(=O)N[C@@H](CC(=O)O)C(=O)O)C(C)C)C(C)C,Z-AUC,[1],-0.687 (inactive)
same,Z-AUC,[1]; [4],-0.6
same,Z-AUC,[1]; measured here: PEO4 Z-AUC,-0.277
same,z-score,[2]; [5],0.245
same,z-score,[2]; [6],0.596
same,z-score,[2]; [7],-0.2
Cc1ccc(S(=O)(=O)OCC(=O)Nc2ccc(C(=O)O)c(O)c2)cc1,Z-AUC,[1],1.67 (inactive)
same,Z-AUC,[1]; [4],1.37
same,Z-AUC,[1]; measured here: PEO4 Z-AUC,1.35
same,z-score,[2]; [5],-0.0907
same,z-score,[2]; [6],0.585
same,z-score,[2]; [7],-0.321
CN1C(=O)C[C@H](C(=O)N[C@@H](Cc2cnc[nH]2)C(=O)N2CCC[C@@H]2C(N)=O)NC1=O,Z-AUC,[1],0.875 (inactive)
same,Z-AUC,[1]; [4],1.25
same,Z-AUC,[1]; measured here: PEO4 Z-AUC,1.02
same,z-score,[2]; [5],0.71
same,z-score,[2]; [6],0.308
same,z-score,[2]; [7],0.628
CCCCOCCOc1nc(-c2ccc(C(=O)O)c(F)c2)sc1C,Z-AUC,[1],1.12 (inactive)
same,Z-AUC,[1]; [4],0.866
same,Z-AUC,[1]; measured here: PEO4 Z-AUC,0.696
same,z-score,[2]; [5],1.12
same,z-score,[2]; [6],0.152
same,z-score,[2]; [7],0.316
CC(C)(OCc1nn(Cc2ccccc2)c2ccccc12)C(=O)O,Z-AUC,[1],1.03 (inactive)
same,Z-AUC,[1]; [4],1.11
same,Z-AUC,[1]; measured here: PEO4 Z-AUC,1.54
COc1cccc(OC)c1-c1cc(C(=O)NC2(C(=O)O)C3CC4CC(C3)CC2C4)nn1-c1ccnc2cc(Cl)ccc12 (configuration not stated),Z-AUC,[1],1.24 (inactive)
same,Z-AUC,[1]; [4],0.986
same,Z-AUC,[1]; measured here: PEO4 Z-AUC,1.12
same,z-score,[2]; [5],1.18
same,z-score,[2]; [6],0.441
same,z-score,[2]; [7],0.707
NC[C@H]1O[C@H](O[C@@H]2[C@@H](O)[C@@H](O[C@H]3O[C@H](CO)[C@@H](O)[C@H](N)[C@@H]3O)[C@H](N)C[C@@H]2N)[C@H](O)[C@@H](O)[C@H]1O,Z-AUC,[1],1.2 (inactive)
same,Z-AUC,[1]; [4],0.776
same,Z-AUC,[1]; measured here: PEO4 Z-AUC,0.763
same,z-score,[2]; [5],1.51
same,z-score,[2]; [6],0.542
same,z-score,[2]; [7],0.0704
CNC(=O)c1c(-c2ccc(F)cc2)oc2cc(N(CCO)S(C)(=O)=O)c(C3CC3)cc12,Z-AUC,[1],0.51 (inactive)
same,Z-AUC,[1]; [4],0.436
same,Z-AUC,[1]; measured here: PEO4 Z-AUC,0.532
Cc1ccccc1C(C(=O)NC1CCCCC1)N(C(=O)CNc1ccc(C#N)cc1)c1cccc(F)c1 (configuration not stated),Z-AUC,[1],0.169 (inactive)
same,Z-AUC,[1]; [4],0.0819
same,Z-AUC,[1]; measured here: PEO4 Z-AUC,0.0144
same,z-score,[2]; [5],0.515
same,z-score,[2]; [6],0.305
same,z-score,[2]; [7],0.632
O=C(O)Cc1cccc(OCCCN(Cc2cccc(C(F)(F)F)c2Cl)CC(c2ccccc2)c2ccccc2)c1,Z-AUC,[1],-0.299 (inactive)
same,Z-AUC,[1]; [4],0.225
same,Z-AUC,[1]; measured here: PEO4 Z-AUC,0.165
same,z-score,[2]; [5],-0.604
same,z-score,[2]; [6],0.0786
same,z-score,[2]; [7],0.416
CCN(CCO)CCCOc1ccc2c(Nc3cc(CC(=O)Nc4cccc(F)c4)[nH]n3)ncnc2c1,Z-AUC,[1],-0.614 (inactive)
same,Z-AUC,[1]; [4],-0.629
same,Z-AUC,[1]; measured here: PEO4 Z-AUC,-1.66
same,z-score,[2]; [5],0.018
same,z-score,[2]; [6],0.316
same,z-score,[2]; [7],0.045
Cc1cn([C@@H]2C[C@@H](O)[C@H](CO)O2)c(=O)[nH]c1=O,Z-AUC,[1],0.721 (inactive)
same,Z-AUC,[1]; [4],0.778
same,Z-AUC,[1]; measured here: PEO4 Z-AUC,0.771
same,z-score,[2]; [5],0.973
same,z-score,[2]; [6],1.9
same,z-score,[2]; [7],0.117
CC(NCCc1ccc(O)cc1)C(O)c1ccc(O)cc1 (configuration not stated),Z-AUC,[1],-0.504 (inactive)
same,Z-AUC,[1]; [4],0.762
same,Z-AUC,[1]; measured here: PEO4 Z-AUC,0.7
same,z-score,[2]; [5],0.72
same,z-score,[2]; [6],0.96
same,z-score,[2]; [7],2.38
Cc1cc(NC(=O)Nc2ccc(N(C)C)cc2)c2cc(F)cc(F)c2n1,z-score,[2]; [5],1.14
same,z-score,[2]; [6],0.89
same,z-score,[2]; [7],1.08
O=C1NC(=O)C(c2cnc3ccccn23)=C1c1cn2c3c(cccc13)CN(C(=O)N1CCOCC1)CC2,Z-AUC,[1],-1.3 (inactive)
same,Z-AUC,[1]; [4],-1.91
same,Z-AUC,[1]; measured here: PEO4 Z-AUC,-0.9
same,Potency,[2]; TFE3-RCC UOK109 viability,4.18 µM (active)
same,z-score,[2]; [5],-1.6
same,z-score,[2]; [6],-1.78
same,z-score,[2]; [7],-1.46
CCC[C@H](Nc1nc(-c2ccc(NC(=O)NCC)c(OC)c2)ncc1C)c1cccnc1,Potency,[1],0.0087 µM (active)
same,Z-AUC,[1]; [4],-2.97
same,Z-AUC,[1]; measured here: PEO4 Z-AUC,-3.47
same,Potency,[2]; TFE3-RCC UOK109 viability,0.0372 µM (active)
same,z-score,[2]; [5],-2.33
same,z-score,[2]; [6],-3.81
same,z-score,[2]; [7],-2.31
CS(=O)(=O)c1ccc(C2=C(c3ccccc3)C(=O)OC2)cc1,Z-AUC,[1],0.327 (inactive)
same,Z-AUC,[1]; [4],0.543
same,Z-AUC,[1]; measured here: PEO4 Z-AUC,0.0438
same,z-score,[2]; [5],0.605
same,z-score,[2]; [6],0.766
same,z-score,[2]; [7],0.708
same,"activity, negative = inhibition",[3]; parasite line A,0.606% (inactive)
same,"activity, negative = inhibition",[3]; parasite line B,18.5% (inactive)
same,Potency,3D7,inactive
same,Potency,7G8,inactive
same,Potency,AA1029,inactive
same,Potency,ATS189,inactive
same,Potency,ATS95,inactive
CCNC(=O)[C@H]1O[C@@H](n2cnc3c(N)nc(NCCc4ccc(CCC(=O)O)cc4)nc32)[C@H](O)[C@H]1O,z-score,[2]; [5],0.882
same,z-score,[2]; [6],0.527
same,z-score,[2]; [7],0.68
Cc1ccc(C(=O)N(CCCN)[C@@H](c2oc3cc(Cl)ccc3c(=O)c2Cc2ccccc2)C(C)C)cc1,Potency,[1],8.71 µM (active)
same,Z-AUC,[1]; [4],-2.6
same,Z-AUC,[1]; measured here: PEO4 Z-AUC,-2.5
same,Potency,[2]; TFE3-RCC UOK109 viability,37.2 µM (active)
same,z-score,[2]; [5],-1.98
same,z-score,[2]; [6],-1.71
same,z-score,[2]; [7],-2
